SMILES strings stand for the structures. Among all 360,000 compounds or so, about 2,400 (0.67%) were called active. The full list was thinned out, with actives kept by preference. A number with no mark means an inactive call.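 How the source made its calls: active means compounds whose normalised, plate-corrected inhibition of enzyme fluorescence in the single-dose primary screen is 50% or more; inactive means the rest.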

Drawing on PubChem BioAssay AID602261 (Sanford-Burnham Center for Chemical Genomics, 2012), this text covers inhibition for 25 compounds.

The assay deals with Fatty acid synthase (Homo sapiens) (UniProt P49327). The assay is described as follows: FAS thioesterase domain inhibitors, primary screen, biochemical, fluorescence intensity, uHTS (AID 602261).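 Further: 0% = DMSO with enzyme and 100% = substrate without enzyme.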 Conditions: recombinant FAS-TE, OMFH fluorogenic substrate, fluorescence endpoint; at 15 µM; stronger effect = higher value.
Sequence of Fatty acid synthase (Homo sapiens) (P49327 whole entry, looked up, the tested form may be a part): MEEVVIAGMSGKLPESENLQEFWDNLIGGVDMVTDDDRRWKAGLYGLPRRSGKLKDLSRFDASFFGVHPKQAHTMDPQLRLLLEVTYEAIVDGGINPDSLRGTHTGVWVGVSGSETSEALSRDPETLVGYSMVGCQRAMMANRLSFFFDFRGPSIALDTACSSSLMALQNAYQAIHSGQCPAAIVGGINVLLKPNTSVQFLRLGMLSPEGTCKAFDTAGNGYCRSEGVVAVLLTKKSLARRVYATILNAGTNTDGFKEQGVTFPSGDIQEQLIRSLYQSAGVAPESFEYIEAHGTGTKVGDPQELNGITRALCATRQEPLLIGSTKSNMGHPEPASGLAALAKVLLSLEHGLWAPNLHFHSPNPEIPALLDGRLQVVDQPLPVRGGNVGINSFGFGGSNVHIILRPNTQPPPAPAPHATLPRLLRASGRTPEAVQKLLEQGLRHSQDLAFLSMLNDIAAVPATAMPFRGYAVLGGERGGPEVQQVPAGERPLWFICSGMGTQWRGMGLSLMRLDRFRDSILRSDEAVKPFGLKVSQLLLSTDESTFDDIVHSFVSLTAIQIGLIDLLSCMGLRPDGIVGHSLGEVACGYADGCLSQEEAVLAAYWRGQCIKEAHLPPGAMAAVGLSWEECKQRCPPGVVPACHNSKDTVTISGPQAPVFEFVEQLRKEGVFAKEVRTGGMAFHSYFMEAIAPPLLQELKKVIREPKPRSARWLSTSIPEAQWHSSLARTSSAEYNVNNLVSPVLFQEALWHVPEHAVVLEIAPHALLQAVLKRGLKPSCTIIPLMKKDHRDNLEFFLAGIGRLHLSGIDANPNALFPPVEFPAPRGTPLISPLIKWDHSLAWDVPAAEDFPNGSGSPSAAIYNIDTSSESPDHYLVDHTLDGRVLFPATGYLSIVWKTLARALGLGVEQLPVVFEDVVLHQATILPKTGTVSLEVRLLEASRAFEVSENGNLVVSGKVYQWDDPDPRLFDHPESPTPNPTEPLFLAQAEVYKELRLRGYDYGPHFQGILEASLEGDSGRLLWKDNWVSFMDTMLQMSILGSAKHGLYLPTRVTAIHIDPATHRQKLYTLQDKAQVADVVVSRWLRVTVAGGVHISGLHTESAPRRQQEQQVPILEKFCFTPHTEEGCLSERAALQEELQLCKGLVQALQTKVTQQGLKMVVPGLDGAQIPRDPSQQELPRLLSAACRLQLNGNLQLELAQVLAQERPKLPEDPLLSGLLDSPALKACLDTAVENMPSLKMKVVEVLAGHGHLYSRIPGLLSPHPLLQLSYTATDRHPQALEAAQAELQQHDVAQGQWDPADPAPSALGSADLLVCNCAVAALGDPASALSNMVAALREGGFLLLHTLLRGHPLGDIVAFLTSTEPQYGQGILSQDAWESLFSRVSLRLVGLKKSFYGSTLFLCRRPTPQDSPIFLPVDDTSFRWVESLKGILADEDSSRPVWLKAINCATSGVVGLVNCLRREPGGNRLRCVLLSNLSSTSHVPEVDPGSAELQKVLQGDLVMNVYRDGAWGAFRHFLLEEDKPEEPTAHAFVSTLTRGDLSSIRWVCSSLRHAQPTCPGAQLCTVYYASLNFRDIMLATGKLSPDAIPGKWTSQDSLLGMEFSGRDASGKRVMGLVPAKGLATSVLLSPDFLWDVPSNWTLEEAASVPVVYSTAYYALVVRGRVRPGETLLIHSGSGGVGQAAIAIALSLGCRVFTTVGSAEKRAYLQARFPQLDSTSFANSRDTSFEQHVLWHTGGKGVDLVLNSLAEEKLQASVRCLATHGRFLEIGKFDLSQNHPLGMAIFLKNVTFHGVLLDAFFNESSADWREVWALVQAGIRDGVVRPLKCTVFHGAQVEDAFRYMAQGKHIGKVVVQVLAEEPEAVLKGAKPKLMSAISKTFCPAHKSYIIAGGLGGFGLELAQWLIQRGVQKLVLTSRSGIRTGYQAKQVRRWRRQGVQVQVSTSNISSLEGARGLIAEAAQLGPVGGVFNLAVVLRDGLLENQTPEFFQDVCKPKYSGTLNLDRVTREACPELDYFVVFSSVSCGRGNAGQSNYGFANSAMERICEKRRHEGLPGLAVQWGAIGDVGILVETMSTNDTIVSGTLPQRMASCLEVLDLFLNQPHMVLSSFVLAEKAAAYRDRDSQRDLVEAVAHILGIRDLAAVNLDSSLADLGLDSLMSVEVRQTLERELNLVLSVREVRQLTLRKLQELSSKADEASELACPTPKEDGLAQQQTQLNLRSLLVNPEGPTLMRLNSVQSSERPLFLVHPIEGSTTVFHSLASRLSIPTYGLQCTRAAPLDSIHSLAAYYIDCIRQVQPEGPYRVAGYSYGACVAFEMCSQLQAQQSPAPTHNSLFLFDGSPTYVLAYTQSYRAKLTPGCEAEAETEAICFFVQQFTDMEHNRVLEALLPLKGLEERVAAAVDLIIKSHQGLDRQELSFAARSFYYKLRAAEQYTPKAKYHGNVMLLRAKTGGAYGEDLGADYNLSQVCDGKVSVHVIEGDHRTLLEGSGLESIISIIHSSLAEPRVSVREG
Consider `COC(=O)CN(c1cccc(C(C)=O)c1)S(C)(=O)=O`, for which the inhibition was -7%.

For the compound `CCc1cc(CNC(=O)CC2C(=O)NCCN2Cc2ccccc2C(F)(F)F)on1` (stereo not given), the inhibition was -2.9%. With `CCc1ccc(C(=O)OCC(=O)Nc2cccc(S(=O)(=O)NC3=NCCCCC3)c2)cc1`, the inhibition was 1.8%.

Take `COc1ccc([N+](=O)[O-])cc1NC(=O)c1ccc(N(Cc2ccccc2C)S(C)(=O)=O)cc1`: the inhibition is 62.6% (active). `COCCN1C2=C(COC(C)(C)C2)C(=S)NC1c1ccccc1` (stereo not given): the inhibition is -8.2%. In the case of `COC(=O)[C@@H]1CC(O)CN1C(=O)C12CC3CC(CC(C3)C1)C2` (stereo not given in full) it was -6.7%; in that of `O=C1OCCN1C(=O)[C@H]1[C@H](c2ccccc2)C(c2ccc(F)cc2)=NN1c1ccccc1`, 41.9%; in that of `O=C(CCl)N(Cc1cccc([N+](=O)[O-])c1)c1cccc(Cl)c1`, 15.2%. Turning to `COc1ccc(Br)cc1CN(C)CC(=O)Nc1cc([N+](=O)[O-])ccc1OC`, the inhibition was 42.3%. In the case of `CCCCN(CC(=O)Nc1cccc(S(=O)(=O)N2CCCC2)c1)Cc1nc2ccccc2c(=O)[nH]1` it was 8.2%; in that of `Cn1ncc2c(NNC(=O)Cc3cccc4ccccc34)ncnc21`, -10.1%; in that of `Cc1occc1C(=O)N/N=C/c1ccc(-c2cccc([N+](=O)[O-])c2)o1`, 20.7%. In the case of `CC(C)c1ccc2c(c1)c(SC(C)(C)C)c(CC(C)(C)C(=O)O)n2Cc1ccc(Cl)cc1` it was 80.4% (active); in that of `CCOc1ccc(Br)cc1S(=O)(=O)Nc1ccc(S(=O)(=O)Nc2cc(C)on2)cc1`, -8.8%; in that of `O=S(=O)(Nc1cccc(Oc2ccc(Cl)cc2)n1)c1ccc(F)cc1`, 8.1%.

With `CC(C)Oc1ccc(Cc2n[nH]c(=S)n2Cc2ccccc2)cc1Cl`, the inhibition is 57% (active). In the case of `O=C(CCl)Nc1ccc(Sc2ccc(NC(=O)CCl)cc2)cc1` it was 2.8%; in that of `Oc1c(Br)cc(/C=N/NC(=S)NCC2CCCO2)cc1Br` (stereo not given), -3.3%; in that of `CSCCC(NC(=O)COc1ccccc1)C(=O)OCc1ccc(Cl)cc1` (stereo not given), 24.4%. With `COc1cccc(-n2nc(C(=O)N3CCN(Cc4ccccc4)CC3)c3ccccc3c2=O)c1`, the inhibition is 3.5%. Next, `Cc1cc(C(=O)COc2ccccc2[N+](=O)[O-])c(C)n1-c1cccc(S(=O)(=O)N2CCOCC2)c1`: 58.7% (active); `CC(C)[C@@H]1COC(c2cccc(C3=N[C@H](C(C)C)CO3)c2)=N1`: 1.1%; `CCOC(=O)N1CCN(Cc2nc3c(c(=O)n(C)c(=O)n3C)n2Cc2ccccc2)CC1`: 4%.

On to `CN(C(=O)c1ccc(NC(=O)Cc2cccc(NC(=O)C3CCN(C(=O)c4ccccc4)CC3)c2)cc1)C1CC1`, for which the inhibition is -9.5%. Consider `Fc1ccc(-c2csc(-c3ccc(C4SCCS4)cc3)n2)cc1F`, for which the inhibition was 33%.

A word on the inhibition: it is the relative decrease from the control value, in per cent.
